Compound activity: PubChem, ICCB-Longwood Screening Facility, Harvard Medical School
An excerpt weighted towards active compounds, which were near 0.52% of everything screened.
S aureus helic = blocks Staphylococcus aureus DNA helicase; purified S. aureus helicase, fluorescence unwinding assay; inhibition, % (no concentration beside the values); 120,000 tested, 0.05% active; AID 485395; in the data active = inhibition above about 25%, passing the limit was not always enough;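 note: 0% = mean of negative control wells and 100% = mean of positive control wells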
Sa growth inh = inhibitors of Staphylococcus aureus growth at 42 °C | S. aureus RN4220 growth, OD600, 20 h; hits give low values | relative growth, % (no concentration beside the values) | 170,000 tested, 0.53% active;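 active = relative growth at most 50% at the other temperature and 20+ points below 30 °C, or under 10% at both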
* hit, by the source's call; nt = not tested or not shown; ! = a repeat was not active.

SMILES	S aureus helic	Sa growth inh
O=C(Nc1ccc(SC(F)(F)F)cc1)n1ccc(C(F)(F)F)n1	nt	4.9*
COc1ccc(NC(=O)c2nc(S(C)(=O)=O)ncc2Cl)cc1Cl	0	21
CN(c1ccccc1)S(=O)(=O)c1ccc(NC(=O)c2nc(S(C)(=O)=O)ncc2Cl)cc1	nt	-1.2*
CSCc1nnc(NC(=O)c2ccc(S(=O)(=O)N(CC(C)C)CC(C)C)cc2)o1	4	-0.4*
CCOC(=O)c1ccc(NC(=O)c2nc(S(=O)(=O)Cc3ccccc3)ncc2Cl)cc1	nt	100
Cc1cc(C)nc(N2Cc3ccccc3C2=NC(=O)c2ccc3c(c2)OCCO3)n1	-7	72
O=C(Cc1ccccc1)N/N=C/c1ccncc1	nt	99
CN(Cc1ccccc1)S(=O)(=O)c1ccc(NC(=O)c2nc(S(C)(=O)=O)ncc2Cl)cc1	9	6.2*
CCCc1nc2c3ccccc3nc(=S)n2[nH]1	-18	1.7*
O=S(=O)(Nc1cc(Sc2ncn[nH]2)c(O)c2ccccc12)c1cccs1	11	109
c1ccc2c(c1)N1CCN2CC1	-9	94
CC(C)(C)NC(=S)Nc1cccc(Cl)c1	10	126
O=C(O)CCSc1ccc(F)c(F)c1	3	115
COc1ccc(-c2cccc(NS(=O)(=O)c3ccccc3)c2)nn1	1	96
Cc1onc(-c2ccccc2Cl)c1C(=O)N[C@@H]1C(=O)N2[C@@H]1SC(C)(C)[C@@H]2C(=O)O	nt	0.0*
CCOC(=O)Oc1cc2oc(=O)sc2cc1Cl	32	4.9*
COC(=O)c1sc2ccccc2c1NC(=O)Cc1ccccc1	2	nt
CCCCN1C(C(=O)c2ccccc2)=C(OC(=O)CC)c2ccccc2S1(=O)=O	nt	8.2*
Cc1nn(-c2ccccc2)c(Cl)c1C(=O)OCC(=O)N1CCCC1	-7	97
CCOC(=O)c1c(-c2ccccc2)csc1N	-12	103
Cc1cc(=O)n(C)c(=O)n1CCCN1CCCC1	9	92
O=C(Cc1ccccc1)Nc1ccn(Cc2ccccc2)n1	9	102
COc1ccc2c(c1)s/c(=N\NC(=S)NC(=O)CN1C(=O)CCC1=O)n2C	4	0.5*
CC1CCCCN1C(=O)Nc1c[nH]c2ccccc12 (stereo not given)	6	2.7*
COc1ccccc1C(=O)Nc1nc2ccccc2n1CCOc1ccccc1	6	1.0*
SMILES	S aureus helic	Sa growth inh
O=C(CSc1n[nH]c(-c2ccccc2F)n1)NN1C(=O)NC2(CCCCC2)C1=O	3	90
NC(=S)NNc1ccc(F)cc1	18	70
CN1C(=O)Cc2cc(S(=O)(=O)CCC(=O)N3CCN(Cc4ccc5c(c4)OCO5)CC3)ccc21	14	101
Cc1[nH]c2ccccc2c1C(Nc1ccccn1)c1ccccc1 (stereo not given)	-18	nt
O=C(N[C@H](CO)[C@H](O)c1ccc([N+](=O)[O-])cc1)C(Cl)Cl	nt	-0.1*
O=C(Nc1cccc(C(F)(F)F)c1)Nc1ccc2snnc2c1	nt	9.9*
CCOC(=O)c1c[nH]c(=O)cc1O	nt	108
CC(C#N)OC(=O)c1ccc(S(=O)(=O)N(C)C)cc1 (stereo not given)	-6	94
O=C(O)c1ccc(CN2CCCCC2)cc1	12	104
CCOc1ccc(C(=O)C(C)Sc2nnnn2-c2ccc(OC)cc2)cc1 (stereo not given)	29*	105
C=C(C)CSc1nnc(-c2ccc(C(C)(C)C)cc2)o1	-1	73
CCC(C)(C)NC(=O)C(NS(=O)(=O)c1cccs1)c1ccccc1 (stereo not given)	nt	102
C=CCN1C(=O)/C(=C2\SC(N3CCCCC3)=NC2=O)c2ccccc21	18	96
CC(=O)Nc1ccc(S(=O)(=O)Nc2cccc3c(=O)[nH][nH]c(=O)c23)cc1	7	99
N#CC(C#N)=NNc1ccc(SC(F)F)cc1	30	0.9*
O=C1C=CC(=O)N1CCc1ccc(Cl)cc1	-17	9.7*
C=CCN(CC=C)Cn1nc(-c2c[nH]c3ccccc23)oc1=S	-7	43*
COC(=O)c1ccc(O)c(Sc2cc(C(=O)OC)ccc2O)c1	3	1.9*
COC(=O)c1n[nH]n(-c2cc(Cl)cc(Cl)c2)c1=O	nt	90
O=C1c2ccccc2-c2nc3nonc3nc21	-32	53
COC(=O)c1c(C)[nH]c(C(=O)CN(C)CC(=O)Nc2c(C)cc(C)cc2C)c1C	30*	117
Cc1nn(-c2nc3ccccc3[nH]2)c(N)c1-c1ccccc1	-13	85
C[C@H]1COc2c(N3CCN(C)CC3)c(F)cc3c(=O)c(C(=O)O)cn1c23	nt	-0.5*
Cc1ccc(/C=C2\CCCC(CN(C)C)C2=O)cc1 (stereo not given)	nt	-0.2*
CCCC(Nc1cccc(Br)c1)N1C(=O)CCC1=O (stereo not given)	nt	108
SMILES	S aureus helic	Sa growth inh
Cc1nc2ccccc2n1CCc1nc2c3ccccc3nc(=S)n2[nH]1	-6	106
Oc1c(C(c2ccc(F)cc2)N2CCCCC2)ccc2cccnc12 (stereo not given)	-10	103
O=C(O)/C=C/C(=O)Nc1ccc(C2CCCCC2)cc1	nt	146
CN(C)S(=O)(=O)c1ccc(S(=O)(=O)N2CCC(c3nc4c(nnn4Cc4cccc(F)c4)c(=O)[nH]3)CC2)cc1	5	97
CC1CN(Cn2nc(-c3ccc4c(c3)OCO4)oc2=S)CC(C)O1 (stereo not given)	-11	80
CC(=O)Oc1ccccc1C(=O)Nc1ccc(OC(F)F)cc1	-19	4.2*
Cc1occc1C(=O)Nc1cc(C(C)(C)C)on1	-1	115
Cc1nc(-c2cccs2)sc1-c1ccnn1C(=O)C1CC1	nt	90
NC(=O)CSc1ccc2ccccc2c1	15	115
N/C(=N\O)c1ccc(OC(F)(F)F)cc1	nt	97
CNCC(=O)NC(c1ccccc1)c1ccccc1	9	112
CC(=O)N1CCN(c2ccc(OC[C@H]3CO[C@](Cn4ccnc4)(c4ccc(Cl)cc4Cl)O3)cc2)CC1	nt	1.2*!
Cc1noc(C)c1COc1ccccc1C(=O)N1CCCc2ccccc21	6	133
Clc1cccc(NCc2cccc3c2CN(CC2CCCO2)C3)c1 (stereo not given)	0	100
CCOc1ccc(NC(=O)c2sc3nc[nH]c(=O)c3c2C)cc1	6	nt
O=C1CC(c2nc3ccccc3[nH]2)CN1c1cccc2ccccc12 (stereo not given)	10	89
FC(F)(F)c1ccc2sc(=S)[nH]c2c1	10	-0.8*
Cc1cc(NS(=O)(=O)c2ccc(N=Cc3ccccc3O)cc2)no1	2	33
CCc1cccc(-n2nnc(S(=O)(=O)c3ccccc3)c2C)c1	-15	93
Cc1onc(-c2ccccc2)c1C(=O)N[C@@H]1C(=O)N2[C@@H]1SC(C)(C)[C@@H]2C(=O)O	nt	-1.3*
O=C(NCc1ccncc1)c1cccc(Oc2ccccc2)c1	0	105
CCOc1ccc2c(c1)s/c(=N\C(=S)NC(=O)CN1C(=O)CCC1=O)n2C	19	109
C#CCn1c(=NC(=O)C2COc3ccccc3O2)sc2cc(Br)ccc21 (stereo not given)	4	87
